# Assay results reported in PubChem BioAssay.
# Target: Torsin-1A-interacting protein 1 (Homo sapiens) (UniProt Q5JTV8)
# Assay: compound microarray binding of lysate hLAP1 – cell lysate, small-molecule microarray, COS7 lysate, 635/667 nm fluorescence, primary screen (AID 1116)
# Conditions: 635 nm fluorescence, higher = more signal
# Chain of Torsin-1A-interacting protein 1 (Homo sapiens) (Q5JTV8 whole entry, looked up): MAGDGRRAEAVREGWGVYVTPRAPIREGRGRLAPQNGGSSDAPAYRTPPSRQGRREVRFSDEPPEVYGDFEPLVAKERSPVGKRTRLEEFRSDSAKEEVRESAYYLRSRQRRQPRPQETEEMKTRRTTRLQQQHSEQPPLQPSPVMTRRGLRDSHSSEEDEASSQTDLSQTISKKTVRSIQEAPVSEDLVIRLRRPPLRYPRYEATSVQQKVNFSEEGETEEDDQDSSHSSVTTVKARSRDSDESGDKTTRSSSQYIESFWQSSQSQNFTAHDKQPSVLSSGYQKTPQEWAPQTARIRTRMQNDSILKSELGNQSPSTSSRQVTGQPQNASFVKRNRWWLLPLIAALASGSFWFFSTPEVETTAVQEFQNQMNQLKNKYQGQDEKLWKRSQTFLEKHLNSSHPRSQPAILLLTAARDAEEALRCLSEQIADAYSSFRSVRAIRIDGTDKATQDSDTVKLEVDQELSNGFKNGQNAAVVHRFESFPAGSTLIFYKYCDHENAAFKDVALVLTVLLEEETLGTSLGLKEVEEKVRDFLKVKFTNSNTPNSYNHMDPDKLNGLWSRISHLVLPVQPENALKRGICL
row,Structure (SMILES),composite z-score
1,Cc1ccc(S[C@]2(C(=O)NCC(F)(F)F)CC(=O)N(Cc3cc(C(F)(F)F)cc(C(F)(F)F)c3)[C@@H]2c2ccc(CO)cc2)cc1,-0.851
2,COCCOC(=O)N1C(=O)[C@@]2(c3ccccc31)[C@H](c1ccc(O)cc1)N1[C@H](c3ccccc3)[C@H](c3ccccc3)OC(=O)[C@H]1[C@@H]2C(=O)N1CCN(c2ncccn2)CC1,0.675
3,CCCCC(CC)C(O)C1C=CC2C(=O)N(c3ccccc3)C(=O)C2N1Nc1ccccc1F (stereo unspecified),0.928
4,COC(=O)C/C=C/C[C@]1(O)C(=O)N(C)c2ccccc21,0.194
5,COCCOC(=O)N1C(=O)[C@@]2(c3cc(C#CCCO)ccc31)[C@H](c1ccc(OCCO)cc1)N1[C@H](c3ccccc3)[C@H](c3ccccc3)OC(=O)[C@H]1[C@@H]2C(=O)Nc1nc2ccccc2s1,1.08
6,CC(C)c1ccc(NN2C(C(O)c3ccc(F)cc3)C=CC3C(=O)N(c4ccccc4)C(=O)C32)cc1 (stereo unspecified),0.305
7,O=C1[C@H]2C=C(I)[C@H](C[C@@H]2OCCOCCO)[C@@]12CO2,0.269
8,COC(=O)[C@@]1(Cc2ccc(F)cc2)[C@H]2c3cc(C(=O)N4CCCC4)n(CCc4c[nH]c5ccccc45)c3C[C@H]2CN1C(=O)c1ccccc1,1.63
9,O=C1OCCC/C=C\[C@H]2OC34C=CCN(c5ccc6ccccc6c5)C(=O)[C@H]3N(CCO)C(=O)[C@@H]4C12 (stereo partly specified),-0.399
10,Cc1ccc(S[C@]2(C(=O)O)CC(=O)N(C3CCCCC3)[C@@H]2c2ccc(CO)cc2I)cc1,1.4
11,CCCCC(CC)C(O)C1C=CC2C(=O)N(C)C(=O)C2N1Nc1ccccc1 (stereo unspecified),0.466
